The results in this text go back to PubChem BioAssay (EPA / NIEHS).

The structures appear in SMILES notation. “And” between values parts separate entries of the source, which are not always exact repeats. Identical values can stand only once. The source holds several records for some structures; these can differ, active in one and inactive in another. The source made the active and inactive calls. Rule for the calls: active = hit-call score of the fitted dose curve at least 0.9, where 1 is the maximum; inactive = score below 0.9.

The nature of assay [1]: APR_HepG2_NuclearSize_72hr: Apredica 72-hour HepG2 Assay for Nuclear Size (AID 2282925). Conditions: high-content imaging, actives raise or lower the signal. The method in brief: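 Read-out: nuclear diameter from Hoechst 33342 images (ArrayScan, 20x, six fields/well), via cell-cycle image analysis. HepG2 were dosed 0.39–200 uM for 72 hr in 0.5% DMSO. Bidirectional fit relative to DMSO.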

Assay [2] in a line: ATG_CRE_CIS: Attagene CIS-FACTORIAL HepG2 Assay for human cAMP Responsive Element (CRE) binding protein 3 (AID 2282926). Conditions: HepG2 CRE cis-reporter, Attagene multiplexed mRNA; actives raise or lower the signal. The method in brief:
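Endogenous transcription factor activity read via CRE-regulated reporter transcripts in transfected HepG2 cells. After 24 h exposure, RNA was reverse-transcribed, amplified, fluorescently labelled and sized by capillary electrophoresis; gain or loss fitted against DMSO.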

Assay [3] addresses CCAAT/enhancer-binding protein beta (Homo sapiens) (UniProt P17676). Kind of assay: ATG_C_EBP_CIS: Attagene CIS-FACTORIAL HepG2 Assay for human CCAAT/Enhancer Binding Protein (C/EBP) beta (AID 2282927). Conditions: HepG2 Attagene cis-factorial transcription factor reporter; actives raise or lower the signal. The method in brief:
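HepG2 transiently transfected with multiplexed reporter units under cis-regulatory promoters reporting endogenous C/EBPb activity. After 24 h exposure, reporter mRNA assayed by RT-PCR, fluorescent labelling, HpaI digestion and capillary electrophoresis; bidirectional fitting versus DMSO.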

A short description of assay [4]: ATG_CMV_CIS: Attagene CIS-FACTORIAL HepG2 Assay for human CMV (Internal Marker) (AID 2282928).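 Note: endpoint acts as a background internal control marker rather than a target.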 Conditions: HepG2 CMV promoter reporter, transcription factor profiling; actives raise or lower the signal. The method in brief: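 Bidirectional fits against DMSO are applied to reporter mRNA, read by RT-PCR with capillary electrophoresis, from HepG2 cells exposed 24 h. The endpoint serves as an internal CMV background marker within the cis-factorial reporter panel.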

Assay [5] is described as follows: ATG_DR4_LXR_CIS: Attagene CIS-FACTORIAL HepG2 Assay for human Liver X Receptor (LXR), DR4 submotif (AID 2282929). Conditions: HepG2 Attagene DR4 cis-reporter, mRNA transcription; actives raise or lower the signal. The method in brief: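 Measures endogenous transcription factor activity via a DR4-driven reporter transcript in human HepG2 cells. Compounds incubated 24 h; mRNA quantified by RT-PCR and capillary electrophoresis, analysed as gain or loss of signal versus DMSO.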

Assay [6] addresses Aryl hydrocarbon receptor (Homo sapiens) (UniProt P35869). Briefly: ATG_Ahr_CIS: Attagene CIS-FACTORIAL HepG2 Assay for human Aryl Hydrocarbon Receptor (Ahr) (AID 2282930). Conditions: HepG2 AhR cis-factorial reporter transcription; actives raise or lower the signal. The method in brief: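 HepG2 cells transiently transfected with cis-element-driven multiplexed reporter units; endogenous AhR activity read as reporter mRNA 24 h after dosing, via RT-PCR, 6-FAM labelling, HpaI digestion and capillary electrophoresis. Bidirectional fit relative to DMSO.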

Assay [7] in a line: ATG_AP_1_CIS: Attagene CIS-FACTORIAL HepG2 Assay for human Activator Protein 1 (AP-1) (AID 2282931). Conditions: HepG2 Attagene cis-factorial AP-1 reporter mRNA; actives raise or lower the signal. The method in brief: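 Bidirectional concentration-response fitting against DMSO controls. Underlying signal: reporter mRNA from cis-promoter constructs in transiently transfected HepG2, measured after 24 h by RT-PCR and capillary electrophoresis.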

Assay [8] is described as follows: ATG_AP_2_CIS: Attagene CIS-FACTORIAL HepG2 Assay for human Activator Protein 2 (AP-2) (AID 2282932). Conditions: HepG2 AP-2 cis-reporter, Attagene transcription factor profiling; actives raise or lower the signal. The method in brief:
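Liver-derived HepG2 line, cis-reporter system measuring endogenous factors; 24 h dosing; reporter mRNA detected by fluorescent RT-PCR and capillary electrophoresis.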

Assay [9] is described as follows: ATG_BRE_CIS: Attagene CIS-FACTORIAL HepG2 Assay for human Bone Morphogenetic Protein (BMP) Response Element (BRE) (AID 2282933). The note with it: HepG2 BMP response element reporter, Attagene transcription factor profiling; actives raise or lower the signal. The method in brief:
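HepG2 cells transiently transfected with multiplexed cis-element reporter units were dosed with chemical for 24 h. Reporter mRNA was measured by RT-PCR with fluorescent labelling, HpaI digestion and capillary electrophoresis; bidirectional fitting relative to DMSO.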

For assay [10], the target named is Retinoic acid receptor alpha (Homo sapiens) (UniProt P10276). Briefly: ATG_DR5_RAR_CIS: Attagene CIS-FACTORIAL HepG2 Assay for human Retinoic Acid Receptor Alpha (RARE), DR5 submotif (AID 2282934). The note with it: HepG2 Attagene cis-factorial RARE DR5 reporter, mRNA; actives raise or lower the signal. The method in brief:
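HepG2 cells transiently transfected with multiplexed reporter units; DR5 cis-element drives reporter through endogenous transcription factors. After 24 h dosing, reporter mRNA quantified by RT-PCR, fluorescent labeling, HpaI digestion and capillary electrophoresis; bidirectional fitting versus DMSO.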

Chain of Aryl hydrocarbon receptor (Homo sapiens) (P35869 whole entry, looked up): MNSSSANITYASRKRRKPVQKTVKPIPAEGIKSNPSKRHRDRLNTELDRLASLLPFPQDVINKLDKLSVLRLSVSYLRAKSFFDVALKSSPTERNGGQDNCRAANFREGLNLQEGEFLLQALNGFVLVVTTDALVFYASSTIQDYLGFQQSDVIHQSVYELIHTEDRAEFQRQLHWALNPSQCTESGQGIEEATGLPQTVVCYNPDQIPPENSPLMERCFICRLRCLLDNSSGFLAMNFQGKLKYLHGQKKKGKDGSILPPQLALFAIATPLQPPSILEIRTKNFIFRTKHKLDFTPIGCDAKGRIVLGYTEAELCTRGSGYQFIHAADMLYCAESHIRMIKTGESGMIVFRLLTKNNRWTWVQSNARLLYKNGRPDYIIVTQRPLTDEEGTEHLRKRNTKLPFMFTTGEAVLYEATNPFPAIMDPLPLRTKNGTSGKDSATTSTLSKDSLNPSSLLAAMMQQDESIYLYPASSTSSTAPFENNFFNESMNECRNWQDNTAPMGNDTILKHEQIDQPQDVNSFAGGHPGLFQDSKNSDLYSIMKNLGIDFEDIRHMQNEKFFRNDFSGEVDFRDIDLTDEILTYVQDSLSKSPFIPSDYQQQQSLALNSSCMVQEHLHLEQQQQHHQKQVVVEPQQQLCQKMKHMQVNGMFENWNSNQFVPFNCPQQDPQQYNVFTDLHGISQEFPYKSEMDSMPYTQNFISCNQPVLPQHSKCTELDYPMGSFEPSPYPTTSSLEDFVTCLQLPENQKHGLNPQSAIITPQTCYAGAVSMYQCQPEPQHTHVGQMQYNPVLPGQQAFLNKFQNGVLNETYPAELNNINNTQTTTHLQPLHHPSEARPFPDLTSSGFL
Chain of Retinoic acid receptor alpha (Homo sapiens) (P10276 whole entry, looked up): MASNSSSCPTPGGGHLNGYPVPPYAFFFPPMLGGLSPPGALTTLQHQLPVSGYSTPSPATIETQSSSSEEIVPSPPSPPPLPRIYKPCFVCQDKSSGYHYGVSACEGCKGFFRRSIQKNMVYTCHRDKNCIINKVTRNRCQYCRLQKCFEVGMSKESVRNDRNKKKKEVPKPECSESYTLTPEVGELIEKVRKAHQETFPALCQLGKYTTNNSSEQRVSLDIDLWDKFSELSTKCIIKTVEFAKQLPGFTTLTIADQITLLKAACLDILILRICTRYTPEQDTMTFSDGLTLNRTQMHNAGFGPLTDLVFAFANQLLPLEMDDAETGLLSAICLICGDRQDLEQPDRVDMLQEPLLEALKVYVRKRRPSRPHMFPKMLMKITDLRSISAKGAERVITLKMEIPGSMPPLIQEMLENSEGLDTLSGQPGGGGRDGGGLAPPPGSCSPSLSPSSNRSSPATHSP
Chain of CCAAT/enhancer-binding protein beta (Homo sapiens) (P17676 whole entry, looked up): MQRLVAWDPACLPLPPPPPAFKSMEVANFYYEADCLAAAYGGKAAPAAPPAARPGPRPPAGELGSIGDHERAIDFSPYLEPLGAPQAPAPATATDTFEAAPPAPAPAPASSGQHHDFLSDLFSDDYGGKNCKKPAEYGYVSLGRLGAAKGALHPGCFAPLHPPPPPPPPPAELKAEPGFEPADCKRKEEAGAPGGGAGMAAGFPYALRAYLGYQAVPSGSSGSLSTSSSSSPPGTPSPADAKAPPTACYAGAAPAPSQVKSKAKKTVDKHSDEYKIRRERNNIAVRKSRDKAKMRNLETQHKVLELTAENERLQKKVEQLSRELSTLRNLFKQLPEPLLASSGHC

As to `Oc1cc2ccccc2c2ccccc12`, the result in assay [1], in [2], in [3], in assay [4], in assay [5] and in assay [6] was inactive. Besides, the call in assay [7], in [8] and in assay [9] was inactive.
As to `C[C@@H]1C[C@H]2[C@@H]3CCC4=CC(=O)C=C[C@]4(C)[C@@]3(F)[C@@H](O)C[C@]2(C)[C@@]1(O)C(=O)COP(=O)(O)O`, the AC50 (in general, the concentration giving half of the maximal activity seen) in [1] was 1.84 µM (active). Further, the outcome in assay [2], in [3], in assay [4], in assay [5], in assay [6] and in [7] was inactive. In addition, the result in assay [8] and in [9] was inactive.
`NC(=O)N(O)[C@@H]1C=C[C@H](Oc2cccc(Oc3ccc(F)cc3)c2)C1`: the call in [1], in assay [3], in [5], in assay [6], in [7] and in assay [8] was inactive. Further, the result in assay [9] was inactive. Also, the AC50 in assay [2] was 22.6 µM (active); in assay [4] it was 7.56 µM (active).
Consider `CCCCCCC(=O)O`, for which the compound was classed as inactive in [1], in [2], in [3], in [4], in [5] and in assay [6]. For the same compound, the result in [7], in assay [8] and in [9] was inactive.
Turning to `CCOC(=O)CC(O)(CC(=O)OCC)C(=O)OCC`, the compound was called inactive in assay [1], in [2], in [3], in assay [4], in assay [5] and in assay [6]. Moreover, the outcome in assay [7], in assay [8] and in assay [9] was inactive.
Turning to `CC[C@H](c1ccc(O)cc1)[C@@H](CC)c1ccc(O)cc1`, the result in [1], in [2], in assay [3], in [5], in [6] and in [9] was inactive. In addition, the AC50 in [4] is 12.5 µM (active) and 11.1 µM (active) and 7.79 µM (active); in assay [5] it was 11.1 µM (active) and 11 µM (active); in [7], 11.1 µM (active) and 7.83 µM (active) and 9.21 µM (active).
Consider `CCCOC(=O)c1ccc(O)cc1`, for which the result in assay [1], in assay [2], in assay [3], in assay [4], in assay [5] and in assay [6] was inactive. The call in assay [7], in assay [8] and in [9] was inactive. For the same compound, the AC50 was 171 µM (active) in assay [2]; 121 µM (active) in [4]; 26.1 µM (active) in [5]; 48.2 µM (active) in assay [7]; 79.3 µM (active) in assay [9].
Consider `OC1CCCCC1`, for which the call in [1], in assay [2], in assay [3], in assay [4], in assay [5] and in assay [6] was inactive. In addition, the call in assay [7], in assay [8] and in [9] was inactive.
For the compound `COc1cc(CCC(=O)CC(=O)CCc2ccc(O)c(OC)c2)ccc1O`, the compound was classed as inactive in assay [1], in assay [2], in [3], in [4], in [5] and in assay [6]. In addition, the compound was called inactive in assay [7], in assay [8] and in assay [9].
On to `CN1CCN(c2ccccc2/C=C2\SCCN(c3ccc(Cl)c(Cl)c3)C2=O)CC1`, for which the AC50 in assay [1] was 5.01 µM (active). Moreover, the compound was called inactive in assay [2], in assay [3], in assay [4], in assay [5], in assay [6] and in assay [7]. Besides, the compound was called inactive in assay [8] and in assay [9].
With `CCCCOCCO`, the compound was called inactive in assay [1], in assay [2], in assay [3], in assay [4], in assay [5] and in assay [6]. The call in assay [7], in assay [8] and in assay [9] was inactive.
As to `O=C(O)c1ccccc1C(c1ccc(O)cc1)c1ccc(O)cc1`, the call in assay [1], in assay [2], in assay [3], in assay [4], in assay [5] and in assay [6] was inactive. Further, the compound was called inactive in assay [7], in [9] and in assay [10]. Also, in assay [6], the AC50 is 64.8 µM (active).
Turning to `C=C(C)C(=O)OCCC(F)(F)C(F)(F)C(F)(F)C(F)(F)C(F)(F)C(F)(F)F`, the compound was classed as inactive in assay [1], in [2], in assay [3], in assay [4], in assay [5] and in [6]. In addition, the result in assay [7] and in assay [9] was inactive. The AC50 in [6] is 54.4 µM (active).
As for `CCC(C)(C)C1CCC(O)CC1` (stereo not given), the compound was called inactive in [1], in [2], in [3], in [4], in assay [5] and in assay [6]. Moreover, the call in assay [7], in assay [8], in assay [9] and in assay [10] was inactive. Moreover, the AC50 in assay [5] is 172 µM (active); in [6], 48.2 µM (active).
For `CC1=C(/C=C/C(C)=C/C=C/C(C)=C/C(=O)O)C(C)(C)CCC1`, the outcome in assay [1], in [4], in [5], in assay [6], in assay [7] and in assay [8] was inactive. Moreover, the compound was classed as inactive in [9]. The AC50 in assay [2] was 52.4 µM (active) and 3.28 µM (active); in assay [3] it was 6.62 µM (active) and 193 nM (active); in [4], 75.8 µM (active); in assay [5] it was 0.763 µM (active); in assay [7], 42 µM (active).
As to `CC(C)CCCCCCOC(=O)CCCCC(=O)OCCCCCCC(C)C`, the result in assay [1], in assay [2], in assay [3], in assay [4], in assay [5] and in assay [7] was inactive. Also, the compound was called inactive in assay [8] and in assay [9]. In [6], the AC50 is 60.3 µM (active).
With `CCCCC(CC)COC(=O)CCCCC(=O)OCc1ccccc1` (stereo not given), the compound was classed as inactive in assay [1], in [2], in assay [3], in assay [4], in [5] and in [6]. The compound was called inactive in assay [7], in assay [8] and in [9].
